Rows were chosen to be rich in hits. Some 0.43% of all compounds tested hit in one or more screens of this group.
Rango-impB inh: qHTS Assay for Inhibitors of Rango (Ran-regulated importin-beta cargo) - Importin beta complex formation. Importin subunit beta-1 (Homo sapiens), Q14974. Rango CFP/YFP FRET sensor + importin beta, 45 min. Potency, µM (doses to about 92.2 µM), for the others: at the top dose inhibition of complex formation. actives 0.031% (n = 340,000). AID 540263, 2011; calls by dose curve;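 further: 0% = DMSO wells and 100% = buffer wells lacking importin beta; nearly all actives have a fitted effect of over 15% in size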
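FRET biosensor Rango (snurportin 1 IBB between N-terminal EYFP and C-terminal Cerulean), 50 nM in PBS/1 mM DTT/0.02% Tween-20/0.1% BSA, preincubated 5 min RT with compound; 0.125 microM importin beta added, 45 min RT, CFP/YFP FRET ratio read.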
Rango release inh: qHTS Assay for Inhibitors of RanGTP induced Rango (Ran-regulated importin-beta cargo) - Importin beta complex dissociation; Snurportin-1 (Homo sapiens) + GTP-binding nuclear protein Ran (Homo sapiens) + Importin …; Biochemical FRET Rango-importin beta, RanGTP-induced dissociation; Potency, µM (series often up to 46.1 µM), for inactives: top-dose activity change, negative = inhibition; actives 0.071% (n = 340,000); calls by dose curve; further: % of control where 0% means no effect; nearly all actives have a fitted effect of over 45% in size
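Two FRET readings bracket the reaction: one 5 min after compound meets Rango–importin beta, another 45 min after RanGTP-RCC1 (0.6 uM Ran, 0.2 uM RCC1, 2 mM GTP) is added. Only the second defines inhibition.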
EPAC2 antagonist: qHTS for Antagonist of cAMP-regulated guanine nucleotide exchange factor 2 (EPAC2): primary screen; Rap guanine nucleotide exchange factor 4 (Homo sapiens), Q8WZA2; EPAC2 GEF exchange of Rap1B-BODIPY-GDP, fluorescence; Potency, µM (top dose mostly 114 µM), inactives show at the highest dose activity, negative = inhibition, most hits filed as inhibitors; actives 0.18% (n = 360,000); AID 720708, 2013; further: on the % scale 0 is the no-effect control and ±100 the full control effect; nearly all actives have a fitted effect of over 45% in size
EPAC1 antag: qHTS for Antagonist of cAMP-regulated guanine nucleotide exchange factor 3 (EPAC1): primary screen; AID 720709, 2013; Potency, µM (doses to about 115 µM), for inactives: at the top dose activity change, negative = inhibition, most hits filed as inhibitors; actives 0.14% (n = 360,000); EPAC1 GEF assay, Rap1b-BODIPY-GDP exchange fluorescence; Rap guanine nucleotide exchange factor 3 (Homo sapiens), O95398;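 further: plate controls were vehicle for no effect and positive control for full effect; nearly all actives have a fitted effect of over 50% in size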
Target sequence (O95398 whole entry, looked up): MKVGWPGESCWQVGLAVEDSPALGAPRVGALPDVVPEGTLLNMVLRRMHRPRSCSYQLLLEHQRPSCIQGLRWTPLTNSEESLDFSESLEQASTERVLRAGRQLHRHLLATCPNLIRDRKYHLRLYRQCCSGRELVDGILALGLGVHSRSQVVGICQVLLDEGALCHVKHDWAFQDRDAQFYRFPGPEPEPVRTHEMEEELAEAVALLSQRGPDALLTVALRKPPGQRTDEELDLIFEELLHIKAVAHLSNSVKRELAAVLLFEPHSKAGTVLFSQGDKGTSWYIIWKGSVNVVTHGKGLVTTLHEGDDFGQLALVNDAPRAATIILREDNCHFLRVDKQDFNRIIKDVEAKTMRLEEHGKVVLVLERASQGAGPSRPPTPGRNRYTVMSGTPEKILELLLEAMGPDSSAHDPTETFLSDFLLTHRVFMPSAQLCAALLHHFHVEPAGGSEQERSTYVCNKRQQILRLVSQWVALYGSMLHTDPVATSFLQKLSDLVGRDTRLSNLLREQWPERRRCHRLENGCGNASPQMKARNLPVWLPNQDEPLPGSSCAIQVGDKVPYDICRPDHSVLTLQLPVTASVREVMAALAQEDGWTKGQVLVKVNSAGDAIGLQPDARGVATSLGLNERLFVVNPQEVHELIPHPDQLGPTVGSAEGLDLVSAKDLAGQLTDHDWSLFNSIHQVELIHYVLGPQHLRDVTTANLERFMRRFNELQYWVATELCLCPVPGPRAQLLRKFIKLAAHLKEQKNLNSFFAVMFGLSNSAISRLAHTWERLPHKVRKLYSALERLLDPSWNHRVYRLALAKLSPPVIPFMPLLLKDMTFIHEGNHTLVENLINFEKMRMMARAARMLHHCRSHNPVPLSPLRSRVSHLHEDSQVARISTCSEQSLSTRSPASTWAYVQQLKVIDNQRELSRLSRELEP
EPAC2 agonist: qHTS for Agonist of cAMP-regulated guanine nucleotide exchange factor 4 (EPAC2): primary screen | EPAC2 activation, biochemical qHTS; response scale: 100% = 6.5 mM cAMP response | AID 720711, 2013 | Rap guanine nucleotide exchange factor 4 (Homo sapiens), Q8WZA2 | Potency, µM (top dose mostly 154 µM), for the others: at the highest dose activation, hits mostly activators | actives 0.079% (n = 360,000); further: nearly all actives have a fitted effect of over 50% in size
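qHTS, titration series. 100 nM EPAC2 / 250 nM Rap1B-BODIPY-GDP / 50 uM GDP; RT; ex 480/em 540 nm, 5-min reads to 30 min. Norm. to 6.5 mM cAMP = activation.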
EPAC1 agonist: qHTS for Agonist of cAMP-regulated guanine nucleotide exchange factor 3 (EPAC1): primary screen | Rap guanine nucleotide exchange factor 3 (Homo sapiens), O95398 | EPAC1 agonist qHTS, biochemical assay; response scale: 100% = response to 6.5 mM cAMP | Potency, µM (titrated, usually from 154 µM), without a hit: at the highest dose activation, most hits filed as activators | actives 0.073% (n = 360,000) | AID 720707, 2013; further: nearly all actives have a fitted effect of over 60% in size
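Nucleotide exchange assay: 100 nM EPAC1 with 250 nM Rap1B loaded with BODIPY-GDP and 50 uM GDP, room temperature. Fluorescence (480/540 nm) read every 5 min for 30 min; signal change normalized to 6.5 mM cAMP as full agonist.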
The depositor's hits bear a star; [ ] = another dose, or the depositor's remark. Unless noted, the call rests on the fitted dose curve; in most records, active means well fitted curve in the direction sought with a large enough effect; inconclusive means small, poorly fitted or top-dose-only effect, or another doubt; inactive means no such curve, though single readings can be large; an effect the other way counts as inactive or inconclusive. Potency means the concentration at half of the fitted maximal effect.

CC1(C(=O)Nc2ccc(F)c(Cl)c2)Cc2c(-c3ccc(C(N)=O)cc3)ccnc2O1 (stereo not given) was read as EPAC2 antagonist -14%, EPAC1 antag -13%, EPAC2 agonist 15% and EPAC1 agonist -12%.
`CCOC(=O)c1c(N2C(=O)Nc3cc(Cl)c(Cl)cc3N2O)sc2c1CCCCC2` gave Rango-impB inh 3%, Rango release inh 3%, EPAC2 antagonist -29%[57.1 µM], EPAC1 antag 50µM*, EPAC2 agonist -19% and EPAC1 agonist -12%.
COc1ccc(NC(=O)CSc2nc3nc(-c4cccs4)cc(C(F)(F)F)c3c(=O)[nH]2)c(OC)c1 was read as Rango-impB inh -3%, Rango release inh 8%, EPAC2 antagonist -18%, EPAC1 antag 32µM*, EPAC2 agonist -8% and EPAC1 agonist 9%.
Screening CCCN(CCC)Cc1cc(=O)oc2cc(C)cc(C)c12 returned EPAC2 antagonist inconclusive, EPAC1 antag 3%, EPAC2 agonist -9% and EPAC1 agonist -20%.
`Cc1cc2nc3c(=O)n(C4CCCCC4)c(=O)[nH]c3nc2cc1N` gave Rango-impB inh inconclusive, Rango release inh inconclusive, EPAC2 antagonist 40%, EPAC1 antag 237%, EPAC2 agonist inconclusive and EPAC1 agonist 112µM*.
`Cc1cc(C(=O)Nc2ccon2)c(C)o1` gave Rango-impB inh -1%, Rango release inh -9%, EPAC2 antagonist 8%, EPAC1 antag 50µM*, EPAC2 agonist 3% and EPAC1 agonist -8%.
`C#Cc1cccc(Nc2nc(NCc3ccccc3OC)nc3ccsc23)c1` gave EPAC2 antagonist 12%, EPAC1 antag -11%, EPAC2 agonist 18% and EPAC1 agonist 7%.
For O=C(O)c1ccc2c(c1)C(=O)N(C(Cc1ccccc1)C(=O)O)C2=O (stereo not given) the results were Rango-impB inh 6%, Rango release inh 10%, EPAC2 antagonist 2%, EPAC1 antag 3%, EPAC2 agonist -4% and EPAC1 agonist 0%.
CN1CCc2c(sc(NC(=O)CS(=O)(=O)c3ccccc3)c2C(N)=O)C1 was read as Rango-impB inh inconclusive, Rango release inh 23µM*, EPAC2 antagonist -6%, EPAC1 antag -9%, EPAC2 agonist 5% and EPAC1 agonist 9%.
`CCOC(=O)N1CCc2c(sc(NC(=O)c3ccc(S(=O)(=O)N4CCCC4)cc3)c2C#N)C1` gave Rango-impB inh inconclusive, Rango release inh inconclusive, EPAC2 antagonist -1%, EPAC1 antag -9%, EPAC2 agonist 5% and EPAC1 agonist -3%.
`COc1ccc(NC(=O)c2cccnc2NCCc2ccccc2)cc1` gave Rango-impB inh inconclusive, Rango release inh 14%, EPAC2 antagonist -4%, EPAC1 antag 52%, EPAC2 agonist 32µM* and EPAC1 agonist 56µM*.
For COc1cccc2c1C(=O)c1c(O)c3c(c(O)c1C2=O)C[C@@](O)(C(=O)CO)C[C@@H]3O[C@H]1C[C@H](N)[C@H](O)[C@H](C)O1 the results were Rango-impB inh 0%, Rango release inh 3%, EPAC2 antagonist 76%, EPAC1 antag 6%, EPAC2 agonist 6% and EPAC1 agonist inconclusive.
Screening COc1cc(CN2C[C@@H](CO)O[C@@H](n3cnc4c(NCCN(C)C)ncnc43)C2)cc(OC)c1OC returned EPAC2 antagonist -3%, EPAC1 antag -7%, EPAC2 agonist 11% and EPAC1 agonist -10%.
`COC(=O)[C@@]12C[C@@H](CC(=O)N3CCOCC3)C(=O)N(Cc3cccc4ccccc34)C1=CCC(C)(C)C2` gave EPAC2 antagonist -22%, EPAC1 antag -14%, EPAC2 agonist 3% and EPAC1 agonist 0%.
For Cc1ccc(S(=O)(=O)N2[C@H](CC(=O)c3ccc(Cl)c(Cl)c3)OC[C@@H]2C(C)C)cc1 the results were EPAC2 antagonist -12%, EPAC1 antag -9%, EPAC2 agonist 11% and EPAC1 agonist 6%.
Screening CCOCCCNC(=O)/C(C#N)=C/c1cc(OC)c(O)c([N+](=O)[O-])c1 returned Rango-impB inh -2%, Rango release inh 12%, EPAC2 antagonist -22%, EPAC1 antag inconclusive, EPAC2 agonist 12% and EPAC1 agonist -6%.
Screening Cc1ccc(SCC(=O)OCC(=O)N(C)CC(=O)Nc2ccc(F)cc2)cc1C returned Rango-impB inh 1%, Rango release inh -10%, EPAC2 antagonist -10%, EPAC1 antag -26%, EPAC2 agonist 4% and EPAC1 agonist 126µM*.
For CCc1nc2c(OCc3ccc(OC)cc3)cccn2c1N(C)C(=O)c1ccc(OC)cc1 the results were EPAC2 antagonist inconclusive, EPAC1 antag 7%, EPAC2 agonist 16% and EPAC1 agonist 4%.
For Cc1ccc(S(=O)(=O)N2C(c3ccc(Cl)c(Cl)c3)CC=C(C(=O)O)C2c2ccc(Cl)cc2)cc1 (stereo not given) the results were EPAC2 antagonist 63µM*, EPAC1 antag -10%, EPAC2 agonist -7% and EPAC1 agonist 13%.
For CNC(=O)c1c(NC(=O)c2ccco2)sc2c1CCC2 the results were Rango-impB inh inconclusive, Rango release inh -23%, EPAC2 antagonist 5%, EPAC1 antag 16%, EPAC2 agonist 4% and EPAC1 agonist -6%.
`CCc1nc2c(OCCc3cccc(OC)c3)cccn2c1N(C)C(=O)c1cccs1` gave EPAC2 antagonist -7%, EPAC1 antag -9%, EPAC2 agonist 28% and EPAC1 agonist 2%.
COc1cccc(/C=C2/CN(C)CC3=C2OC(N)=C(C#N)C3c2cccc(OC)c2)c1 (stereo not given) was read as Rango-impB inh inconclusive, Rango release inh 21µM*, EPAC2 antagonist -4%, EPAC1 antag -30%, EPAC2 agonist 23% and EPAC1 agonist 30%.
`CC(=O)c1sc2ccccc2c1OC(=O)c1ccco1` gave Rango-impB inh inconclusive, Rango release inh 26µM*, EPAC2 antagonist -1%, EPAC1 antag 5%, EPAC2 agonist -5% and EPAC1 agonist 3%.
For Cc1ccc(S(=O)(=O)Oc2ccc(/C=C3/C(=N)N4C(=NC3=O)SN=C4S(C)(=O)=O)cc2)cc1 the results were Rango-impB inh 0%, Rango release inh 2%, EPAC2 antagonist inconclusive, EPAC1 antag -24%, EPAC2 agonist -1% and EPAC1 agonist -10%.
